Test results from PubChem BioAssay.
The source made the active and inactive calls.

Legend:
[1] = compounds binding Alexa647 anti-His antibody – biochemical, small-molecule microarray, 635 nm fluorescence, artefact control for SMM control protein annotation, primary screen (AID 1128); conditions: higher = more signal;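 further: score merges feature fluorescence with signal-to-noise for each printed compound spot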
[2] = test system: Human papillomavirus type 1a E7 protein (residues 1-88); assay: HPV1a E7 small-molecule binders, primary screen, biochemical, small-molecule microarray, residues 1-88, 635 nm (AID 1129); conditions: small-molecule microarray binding, fluorescence 635 nm; higher = more signal
[3] = molecular target: Focal adhesion kinase 1 (Homo sapiens) (UniProt Q05397); assay: PTK2 protein binding on printed compound slides – biochemical, small-molecule microarray, 635/667 nm fluorescence, BSA, DTT, primary screen (AID 1130); conditions: 635 nm fluorescence, higher = more signal;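 further: composite of spot emission at 667 nm and signal to noise over triplicate slides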
[4] = test system: Fibrinogen (Alexa647-labelled); assay: Alexa647-fibrinogen binding to printed small molecules – biochemical, small-molecule microarray, 635/667 nm fluorescence, artefact control for SMM control-protein annotation, profiling panel (AID 1131); conditions: fibrinogen-A647 binding fluorescence, higher = more signal;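 further: z-score merges 667 nm fluorescence with per-spot signal-to-noise over triplicate slides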
[5] = molecular target: Follistatin (Homo sapiens) (UniProt P19883); assay: FST protein binding to printed compounds – biochemical, small-molecule microarray, 635/667 nm fluorescence, primary screen (AID 1132); conditions: 635 nm fluorescence, higher = more signal
[6] = molecular target: Fibroblast growth factor 2 (Homo sapiens) (UniProt P09038); assay: basic fibroblast growth factor binding to printed compounds – biochemical, small-molecule microarray, 635/667 nm fluorescence, primary screen (AID 1133); conditions: FGF2, fluorescence 635/667, higher = more signal
[7] = JC-1 mitochondrial potential readout, lung cancer cells – cell-based, A549, JC-1 fluorescence, basal, 24 h, 100 nL, profiling panel (AID 1138); conditions: higher = more signal;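 further: A549 lung adenocarcinoma cells under basal conditions with no added stimulus; test concentration not given here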
Lefty1 = Lefty1 protein binding to printed compounds – biochemical, small-molecule microarray, 635/667 nm fluorescence, primary screen (AID 1139); conditions: fluorescence 635/667, higher = more signal
[8] = test system: wheat germ agglutinin (Triticum aestivum), Alexa647-labelled; assay: Alexa647-WGA lectin binding to printed small molecules – biochemical, small-molecule microarray, 635/667 nm fluorescence, artefact control for SMM control-protein annotation, profiling panel (AID 1140); conditions: WGA-A647 binding, 635 nm fluorescence, higher = more signal;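 further: score merges 667 nm feature emission with signal to noise over triplicate slides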
[9] = molecular target: Luciferin 4-monooxygenase (Photinus pyralis) (UniProt P08659); assay: inhibition of purified Photinus pyralis luciferase – biochemical, luminescence, purified enzyme, 2006 set, primary screen (AID 1141); conditions: purified firefly luciferase, SteadyGlo luminescence, 30 min; higher = more signal, called active from +8 up or from −8 down;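 further: cell-free assay with purified firefly luciferase at 100 ng per well in PBS; test concentration not given here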
Luciferin 4-monooxygenase (Photinus pyralis), sequence (P08659 whole entry, looked up): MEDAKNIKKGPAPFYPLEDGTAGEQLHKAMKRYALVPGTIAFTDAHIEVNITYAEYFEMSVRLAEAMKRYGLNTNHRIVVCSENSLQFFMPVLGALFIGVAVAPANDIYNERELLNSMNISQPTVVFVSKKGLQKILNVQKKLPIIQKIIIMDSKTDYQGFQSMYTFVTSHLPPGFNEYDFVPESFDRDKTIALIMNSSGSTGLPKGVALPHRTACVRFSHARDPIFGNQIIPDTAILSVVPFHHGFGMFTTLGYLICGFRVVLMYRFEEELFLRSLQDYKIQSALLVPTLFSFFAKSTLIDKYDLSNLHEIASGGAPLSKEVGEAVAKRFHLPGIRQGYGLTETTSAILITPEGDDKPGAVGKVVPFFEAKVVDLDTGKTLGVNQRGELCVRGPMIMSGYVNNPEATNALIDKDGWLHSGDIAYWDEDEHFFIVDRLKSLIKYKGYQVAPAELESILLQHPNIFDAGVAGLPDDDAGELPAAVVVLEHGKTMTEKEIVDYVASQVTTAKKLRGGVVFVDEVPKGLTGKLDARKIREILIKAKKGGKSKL

Follistatin (Homo sapiens), sequence (P19883 whole entry, looked up): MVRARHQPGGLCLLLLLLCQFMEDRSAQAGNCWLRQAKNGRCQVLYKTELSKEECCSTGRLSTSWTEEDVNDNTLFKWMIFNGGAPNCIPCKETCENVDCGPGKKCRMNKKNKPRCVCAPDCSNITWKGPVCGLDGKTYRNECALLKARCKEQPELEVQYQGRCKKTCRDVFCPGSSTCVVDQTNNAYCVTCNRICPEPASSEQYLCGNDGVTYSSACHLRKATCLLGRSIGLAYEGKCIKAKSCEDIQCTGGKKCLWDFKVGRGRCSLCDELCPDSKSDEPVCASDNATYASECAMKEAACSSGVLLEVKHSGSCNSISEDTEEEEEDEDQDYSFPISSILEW
Focal adhesion kinase 1 (Homo sapiens), sequence (Q05397 whole entry, looked up): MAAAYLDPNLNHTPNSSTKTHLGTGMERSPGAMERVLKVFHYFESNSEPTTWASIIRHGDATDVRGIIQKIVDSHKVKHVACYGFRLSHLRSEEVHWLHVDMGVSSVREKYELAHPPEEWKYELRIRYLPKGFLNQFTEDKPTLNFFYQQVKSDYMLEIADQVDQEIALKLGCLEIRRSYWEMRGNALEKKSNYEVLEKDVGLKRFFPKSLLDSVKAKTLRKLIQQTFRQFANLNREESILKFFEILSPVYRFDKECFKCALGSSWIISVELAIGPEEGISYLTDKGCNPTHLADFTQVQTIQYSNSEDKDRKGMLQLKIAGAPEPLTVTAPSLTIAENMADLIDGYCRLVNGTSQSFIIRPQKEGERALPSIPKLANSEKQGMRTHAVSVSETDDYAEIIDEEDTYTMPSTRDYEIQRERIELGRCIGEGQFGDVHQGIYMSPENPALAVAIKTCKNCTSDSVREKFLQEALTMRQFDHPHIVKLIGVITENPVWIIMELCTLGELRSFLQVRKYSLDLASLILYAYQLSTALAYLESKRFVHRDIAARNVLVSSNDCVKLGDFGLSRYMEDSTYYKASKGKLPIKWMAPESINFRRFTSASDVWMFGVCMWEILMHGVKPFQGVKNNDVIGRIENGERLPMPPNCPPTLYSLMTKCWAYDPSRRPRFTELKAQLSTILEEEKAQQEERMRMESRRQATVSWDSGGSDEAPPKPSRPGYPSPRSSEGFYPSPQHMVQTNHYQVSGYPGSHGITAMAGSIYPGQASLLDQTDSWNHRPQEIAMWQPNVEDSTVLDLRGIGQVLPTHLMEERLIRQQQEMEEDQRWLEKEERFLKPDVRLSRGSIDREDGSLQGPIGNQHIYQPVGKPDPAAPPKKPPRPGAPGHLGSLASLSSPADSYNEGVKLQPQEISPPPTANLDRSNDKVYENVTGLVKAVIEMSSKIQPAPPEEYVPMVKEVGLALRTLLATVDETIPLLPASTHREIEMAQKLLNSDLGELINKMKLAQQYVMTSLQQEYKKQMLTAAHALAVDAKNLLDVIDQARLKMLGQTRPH
Fibroblast growth factor 2 (Homo sapiens), sequence (P09038 whole entry, looked up): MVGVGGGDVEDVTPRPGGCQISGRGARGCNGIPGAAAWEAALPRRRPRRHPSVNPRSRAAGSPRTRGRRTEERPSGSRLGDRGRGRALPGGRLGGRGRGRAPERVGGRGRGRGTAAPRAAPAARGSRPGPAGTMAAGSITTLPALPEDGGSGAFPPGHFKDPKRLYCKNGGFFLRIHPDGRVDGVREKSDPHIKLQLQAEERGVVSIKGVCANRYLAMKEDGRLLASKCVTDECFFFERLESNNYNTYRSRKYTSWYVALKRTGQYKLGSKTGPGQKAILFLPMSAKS

Row | Compound | composite z-score [1] | composite z-score [2] | composite z-score [3] | composite z-score [4] | composite z-score [5] | composite z-score [6] | z-score [7] | composite z-score (Lefty1) | composite z-score [8] | z-score [9]
1 | CC(C)OC(=O)CC(=O)CC(O)c1ccc([N+](=O)[O-])cc1 (stereo not given) | 0.42 | 0.304 | -0.0134 | -0.434 | -0.134 | -0.404 | 0.276 | -0.006 | 0.518 | 0.419 (inactive)
2 | CCCCC(=C=CC[C@H](O)c1ccc(OCCO)cc1)C[C@H](O)c1cc(Cl)cc(Cl)c1O | 0.323 | 0.606 | 0.0593 | 0.463 | 0.906 | 0.807 | 0.62 | 0.484 | 0.776 | -1.39 (inactive)
3 | [N-]=[N+]=Nc1ccccc1C[C@]1(C(=O)O)N=C(c2ccc(OCCCO)cc2)O[C@H]1c1ccccc1N=[N+]=[N-] | 1.45 | 1.21 | 0.507 | 0.986 | 0.945 | 0.0923 | 0.64 | -0.676 | 1.25 | -5.36 (inactive)
4 | CC(C)C[C@@H]1NC(=O)CNC(=O)[C@@]23C(=O)N[C@@H](Cc4ccccc4)C2[C@H](C)[C@@]2(C)O[C@H]2C3/C=C/C/C=C\CNC1=O (stereo not given in full) | 0.678 | 0.331 | -0.183 | 0.949 | 1.08 | 0.759 | 0.036 | 1.07 | -0.0197 | -0.14 (inactive)
5 | COC(=O)[C@@]1(Cc2ccccc2CN=[N+]=[N-])N=C(c2ccc(OCCCO)cc2)O[C@H]1c1ccccc1 | 2.5 | 0.942 | 0.32 | 0.191 | 1.21 | 0.255 | -0.734 | 0.143 | 0.255 | -2.03 (inactive)
6 | NC(=O)[C@@H]1[C@H]2C(=O)O[C@H](c3ccccc3)[C@H](c3ccccc3)N2[C@H](c2ccc(OCCO)cc2)[C@@]12C(=O)Nc1ccc(C#CCCO)cc12 | 2.24 | 0.988 | 0.215 | 0.639 | 0.89 | 0.396 | -0.399 | -0.143 | 0.659 | -2.01 (inactive)
7 | CCC(CC)C(O)C1C=CC2C(=O)N(c3ccccc3)C(=O)C2N1Nc1ccc([N+](=O)[O-])cc1 (stereo not given) | 0.838 | 1.23 | 1.19 | 0.895 | 0.081 | -0.348 | -1.38 | 0.138 | 1.11 | 1.14 (inactive)
8 | O=C1OCCC/C=C\[C@H]2OC34C=CCN(c5ccc6ccccc6c5)C(=O)[C@H]3N(CCCO)C(=O)[C@@H]4C12 (stereo not given in full) | 1.09 | -0.0247 | 0.984 | -1.07 | -0.45 | -0.755 | 0.333 | -0.345 | 0.576 | -0.183 (inactive)
9 | C=CCN1C(=O)[C@]2(O[C@H](CCO)[C@@H]([Si](C)(C)c3ccc(OC)cc3)[C@@H]2C)c2cc(NC(=O)c3ccc(OC)cc3)ccc21 | 1.17 | 0.668 | 0.241 | 0.318 | 1.36 | 1.21 | -1 | 1.03 | 0.286 | -0.772 (inactive)
10 | CC(C)CNC(=O)[C@@]1(C)c2ccccc2C(=O)N(Cc2cc(C(F)(F)F)cc(C(F)(F)F)c2)[C@H]1c1ccc(CO)cc1 | -0.738 | -0.391 | -0.342 | -1.03 | -0.117 | 0.0193 | 0.843 | 0.0325 | -0.356 | -0.0582 (inactive)
11 | C=C(COC)/C(=C/C[C@@H](OC(C)=O)c1ccc(CO)o1)c1cc(C(=O)OC)ccc1OC | 0.291 | 0.091 | -0.198 | -0.341 | 0.758 | -0.314 | 0.173 | 0.933 | -0.188 | -1.53 (inactive)
12 | CC(C)(C)OC(=O)CC[C@]12N=C(c3ccc(OCCCO)cc3)O[C@H]1c1ccccc1N(Cc1ccccc1)C2=O | 1.6 | 1.13 | 0.56 | 0.758 | 1.35 | 1.4 | 3.04 | 0.457 | 0.477 | -2.2 (inactive)
13 | C=CC[C@H](OC(=O)Nc1ccc(SC)cc1)c1ccc(OCCO)cc1 | 0.299 | -0.444 | -0.452 | -1.96 | 0.734 | 0.144 | 0.08 | 0.34 | 0.61 | -1.93 (inactive)
14 | O=C1OCC=C[C@H]2OC34C=CCN(c5ccc6ccccc6c5)C(=O)[C@H]3N(CCCCCO)C(=O)[C@@H]4[C@@H]12 (stereo not given in full) | 0.0997 | -0.381 | 1.05 | -0.639 | -1.38 | -1.42 | -0.164 | -1.23 | 0.129 | -0.397 (inactive)
15 | CC1(C)C(=O)C(c2ccccc2)=C2CN3C(=O)N(CCc4ccccc4)C(=O)C3(Cc3ccc(F)cc3)C=C21 (stereo not given) | 1.47 | 0.324 | -0.104 | -0.402 | 0.0178 | -0.979 | -0.593 | -0.784 | 0.432 | 0.907 (inactive)
16 | CN1C(=O)[C@@]2(Cc3ccccc3)N=C(c3ccc(OCCCO)cc3)O[C@H]2c2ccccc21 | 1.32 | 1.22 | 0.241 | 0.619 | 1.48 | 1.25 | 0.558 | 0.941 | 0.3 | -6.41 (inactive)
17 | CO[C@H]1O[C@H](CO)[C@@H](OC(=O)Nc2cccc(F)c2)[C@H](OC(=O)Nc2ccccc2-c2ccccc2)[C@H]1OC(=O)Nc1ccccc1-c1ccccc1 | 2.69 | 1.28 | 0.55 | 0.986 | 1.32 | 1.5 | -0.498 | 1.14 | 0.474 | 0.372 (inactive)
18 | CO[C@H]1O[C@H](CO)[C@@H](OC(=O)c2ccc(Br)cc2)[C@@H]2OC(=O)[C@H](Cc3ccccc3)C/C=C/C[C@@H](Cc3ccccc3)C(=O)O[C@@H]12 | 0.478 | 0.817 | 0.703 | 0.135 | 0.84 | 1.37 | 0.0305 | 0.416 | -0.0716 | 0.659 (inactive)
19 | COC(=O)C1=CC(CCCO)=CC(C)N(Cc2cccc(OC(F)(F)F)c2)C=C1C(=O)OC (stereo not given) | 0.178 | 0.702 | 0.955 | -0.269 | -0.278 | -0.807 | 0.142 | -0.0105 | 1.11 | 0.347 (inactive)
20 | CC(C)C[C@@H]1NC(=O)[C@@]23C(=O)N[C@@H](Cc4ccccc4)C2[C@H](C)[C@@]2(C)O[C@H]2C3/C=C/C/C=C\CNC(=O)[C@@H](C)NC1=O (stereo not given in full) | -0.471 | -0.522 | -0.647 | -0.67 | 0.418 | 0.901 | 0.0204 | 0.709 | 0.808 | 0.757 (inactive)
21 | O=C1C2C=CC(C(O)C=Cc3ccc([N+](=O)[O-])cc3)N(Nc3ccccc3)C2C(=O)N1c1ccccc1 (stereo not given) | 0.185 | 1.2 | 0.0142 | 1.02 | 1.24 | 0.0395 | -0.0492 | 0.416 | 0.932 | -1.65 (inactive)
22 | CCCCCN1CC=CC23O[C@@H]4/C=C\CCC(C)OC(=O)C4[C@H]2C(=O)N(CCCCCCO)[C@@H]3C1=O (stereo not given in full) | 0.371 | 0.229 | 0.0767 | -1.31 | 0.0532 | -0.0946 | 1.03 | 0.744 | -0.65 | 0.0812 (inactive)
23 | C=CCC(OC(C)=O)[C@@H]1[C@@H](N(Cc2ccc(-c3cccc(C(F)(F)F)c3)o2)C(=O)c2ccc(C)cc2)c2cc(OCCCO)ccc2N1C(=O)Cc1ccc(OC)cc1 (stereo not given in full) | -0.139 | -0.269 | -0.542 | -0.366 | 1.02 | -0.289 | 1.36 | 0.189 | 0.0232 | 0.147 (inactive)
24 | CC(CO)N1C(=O)[C@@H]2[C@H]3C(=O)OCC=C[C@H]3OC23C=CCN(c2ccc(Cl)cc2)C(=O)[C@@H]13 (stereo not given in full) | -0.715 | -1.39 | 0.0657 | -2.3 | -2.57 | -1.07 | 1.18 | -2.1 | -1.81 | -0.619 (inactive)
25 | O=C1C2C=CC(C(O)c3cccc(O)c3)N(Nc3ccccc3)C2C(=O)N1c1ccccc1 (stereo not given) | 0.811 | 0.452 | 0.0964 | 0.881 | 0.323 | -0.202 | -0.319 | -0.199 | 0.0207 | 0.509 (inactive)
26 | COc1cc(C(O)C2C=CC3C(=O)N(Cc4ccccc4)C(=O)C3N2n2cnnc2)cc(OC)c1OC (stereo not given) | 0.941 | 0.869 | 0.498 | 0.912 | 0.448 | 0.405 | -0.417 | -0.493 | 1.15 | -2.17 (inactive)
